KLK7 zymogen act – activates the human kallikrein-7 zymogen. activation, % at 7 µM. 370,000 tested, 0.9% active. purified proKLK7, EDANS-DABCYL substrate fluorescence; 100% is mature enzyme control, 0% vehicle. AID 652039;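 active means activation above the mean of all tested compounds plus 3 SD, computed per campaign excluding outliers beyond control limits, cut at about 13% in these data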
PLC-gamma1 inh – PLC-gamma1 (human) inhibition, primary screen. purified PLC-gamma1, fluorogenic substrate, fluorescence. 370,000 tested, 0.84% active. AID 720700. inhibition, % at 12.2 µM
PLCb3 inh – blocks human PLC-beta3 enzyme activity. Q01970. Purified PLC-beta3, fluorogenic substrate, fluorescence. inhibition, % at 12.2 µM. 370,000 tested, 0.18% active. AID 720704; in the data active means inhibition above about 11%;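 further: 0% = median of compound wells on plate and 100% = full blocker control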
ADAM17 inh – ADAM17 inhibition, QFRET primary screen; P78536; recombinant ADAM17, EDANS/DABCYL FRET peptide cleavage; inhibition, % at 6.95 µM; 370,000 tested, 0.83% active; AID 720648;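 active means inhibition above the mean of compounds lying between control limits plus 3 SD, set per campaign, cut at about 8.5% in these data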;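 further: 0% = DMSO-only wells as the low control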
ADAM10 inh – inhibits human ADAM10 | inhibition, % at 7 µM | 370,000 tested, 0.62% active | O14672 | AID 720582 | recombinant ADAM10, EDANS/DABCYL FRET peptide cleavage, 3 h;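 active means inhibition above a per-campaign cutoff equal to the mean of compounds falling between control-based bounds plus 3 SD, cut at about 20% in these data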;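 further: 0% = DMSO wells while the 100% control is not disclosed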
ADAM10 confirm – confirmation of inhibitors of human ADAM10 | shares compounds with ADAM10 inh | ADAM10 QFRET peptide cleavage, EDANS fluorescence | inhibition, % at 6.95 µM | 2,100 tested, 1% active | AID 743208;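 active means inhibition above about 20% chosen separately for each screening run, limit read from the data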;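 further: 0% = DMSO wells and 100% = marimastat wells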
ADAM17 counter – inhibits human ADAM17 in ADAM10 exosite counter-screen; shares compounds with ADAM10 inh; ADAM17 QFRET peptide cleavage, EDANS fluorescence; inhibition, % at 6.95 µM; 2,100 tested, 0.5% active;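 active means mean triplicate inhibition above the solvent-only control wells' mean plus 3 SD, cut at about 12% in these data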;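 further: 0% = DMSO wells and 100% = marimastat wells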
ADAM10 counter – inhibits human ADAM10 in ADAM17 exosite counter-screen; shares compounds with ADAM17 inh; 2,900 tested, 47% active; AID 743256; recombinant ADAM10, EDANS/DABCYL FRET peptide cleavage, 3 h; inhibition, % at 6.95 µM;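 active means mean inhibition over the triplicate runs exceeds the activity threshold set in the earlier primary screen, cut at about 20% in these data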;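 further: 0% = DMSO wells and 100% = marimastat wells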
ADAM17 confirm – confirmation of inhibitors of human ADAM17; shares compounds with ADAM17 inh; recombinant ADAM17, EDANS/DABCYL QFRET peptide cleavage; inhibition, % at 6.95 µM; 2,900 tested, 65% active;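 active means mean inhibition across replicates above the hit cutoff set in the primary screen, cut at about 8.5% in these data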;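 further: 0% = DMSO wells and 100% = marimastat wells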
PLCgamma1 ctr – inhibits human PLC-gamma1 in PLC-beta3 counter-screen | shares compounds with PLC-gamma1 inh | 3,300 tested, 3.1% active | purified PLC-gamma1, fluorogenic substrate, fluorescence | inhibition, % at 12.3 µM | AID 743258
PLCb3 confirm – human PLC-beta3 inhibition, confirmation; inhibition, % at 12.3 µM; 3,300 tested, 1% active; shares compounds with PLC-gamma1 inh; purified PLC-beta3, fluorogenic substrate fluorescence; in the data active means inhibition above about 11%
* marks the source's active call; other numbers are inactive results; i = inactive; / = no result given. Most compounds without a hit are left out; they make up all but 2.9% or so of the library. Unless noted, no stated cut-off is given here; in the data, active means inhibition above about 9.5%; inactive means the rest.

SMILES | KLK7 zymogen act | PLC-gamma1 inh | PLCb3 inh | ADAM17 inh | ADAM10 inh | ADAM10 counter | ADAM17 confirm | others
CSc1cccc(NC(=O)CCCOc2ccc(Cl)cc2C)c1 | -1 | 2 | -1 | 19* | 31* | 38* | 19* | ADAM10 confirm=14;ADAM17 counter=5
O=C(COc1ccc(-c2nnco2)cc1)Nc1c(Cl)cccc1C(F)(F)F | 0 | -3 | 0 | -2 | -2 | / | /
CCN(CC)S(=O)(=O)c1cccc(-c2n[nH]c(=S)n2/N=C/c2ccc(OC)cc2)c1 | 0 | -3 | -3 | 5 | 13 | / | /
NC(=O)C1CCN(c2ncc(Br)s2)CC1 | / | -9 | -11 | -7 | -15 | / | /
O=C(O)CN1C(=O)COc2ccc(S(=O)(=O)N3CCCCCC3)cc21 | 0 | 2 | -7 | 0 | 1 | / | /
Cc1nn(C)cc1NC(=O)C[C@H]1CC[C@H]2[C@@H](COc3ccc(NC(=O)Nc4ccccc4)cc3C(=O)N2C)O1 | 0 | 9 | 6 | -11 | 11 | / | /
O=C(CSc1nc2ccccc2s1)NNC(=S)Nc1ccc(Br)cc1 | 0 | 1 | -10 | 13* | 21* | 12 | 7 | ADAM10 confirm=3;ADAM17 counter=1
C=CCc1cccc(CNc2nc3ccccc3n2CCN2CCOCC2)c1O | 0 | 10* | 14* | 12* | 14 | 11 | 9.3* | PLCgamma1 ctr=-5;PLCb3 confirm=1
COc1ccc(C2CC(c3ccccc3)=NN2C(=O)COC(=O)c2cccnc2Cl)cc1 (stereo not drawn) | 1 | 3 | 0 | 8.9* | 20* | 14 | 9.3* | ADAM10 confirm=5;ADAM17 counter=1
COc1ccc(C(CC(=O)c2ccccc2)CC(=O)c2ccccc2)cc1 | 0 | 13* | -4 | 11* | 20* | 5 | 5 | ADAM10 confirm=2;ADAM17 counter=1;PLCgamma1 ctr=6;PLCb3 confirm=3
CCOC(=O)c1c2c(n(C)c1C)C(=O)C(=O)c1ccc(Br)cc1-2 | 0 | 1 | 0 | -4 | -13 | / | /
O=C(Nc1cnn(Cc2ccc(F)cc2)c1)C(c1ccccc1)c1ccccc1 | 0 | 10* | 8 | 14* | 23* | 22* | 14* | ADAM10 confirm=3;ADAM17 counter=1;PLCgamma1 ctr=-5;PLCb3 confirm=0
Cc1cc(C)c(C(=O)OCC(=O)Nc2cccc(S(=O)(=O)N3CCCCC3)c2)c(C)c1 | 0 | 1 | 0 | 13* | 28* | / | / | ADAM10 confirm=8;ADAM17 counter=4
COC(=O)c1ccc(NC(=S)NC2CC3CCC2C3)cc1 (stereo not drawn) | -1 | 9.6* | 6 | 6 | 13 | / | / | PLCgamma1 ctr=4;PLCb3 confirm=4
C=CCC[C@@H](Cc1ccc(F)cc1)C(=O)OC[C@@H](NC(=O)[C@@H](CC=C)CC(=O)N(CCO)Cc1ccccc1)c1ccccc1 | 0 | 14* | 7 | 26* | 47* | 44* | 22* | ADAM10 confirm=7;ADAM17 counter=3;PLCgamma1 ctr=-7;PLCb3 confirm=-5
CCOc1ccc(C(=O)NCC(=O)NCC2CCCCC2)cc1OCC | 0 | 0 | -1 | 1 | -2 | / | /
C/C(=N\N=C(/N)SC1CC(=O)N(c2ccccc2)C1=O)c1cccs1 (stereo not drawn) | 0 | 3 | 9 | 8.6* | 22* | 15 | 12* | ADAM10 confirm=2;ADAM17 counter=0
Cc1ccc([N+](=O)[O-])cc1-c1[nH]c(-c2ccc(O)c(O)c2)nc1-c1ccccc1 | 0 | 9.7* | 7 | 8.8* | 21* | 28* | 13* | ADAM10 confirm=6;ADAM17 counter=2;PLCgamma1 ctr=4;PLCb3 confirm=7
Cc1nn(Cc2ccccc2Cl)c2sc(C(=O)NCc3ccc4c(c3)OCO4)cc12 | 1 | 2 | 1 | 12* | 23* | 12 | 12* | ADAM10 confirm=6;ADAM17 counter=3
CC1(C(=O)Nc2cccnc2)Cc2c(-c3ccc4c(c3)OCO4)ccnc2O1 (stereo not drawn) | 1 | -5 | -16 | -25 | -86 | / | /
CCc1ccc2c(CN3CCN(Cc4ccccc4)CC3)cc(=O)oc2c1 | 1 | 2 | -1 | 5 | -2 | / | /
CC1(C(=O)NS(=O)(=O)c2cccc(Cl)c2)CCN1C(=O)Cc1ccc(Cl)cc1Cl (stereo not drawn) | 0 | -1 | -3 | 1 | 7 | / | /
CC1=C(C(=O)OC(C)C)C(c2cccnc2)C2=C(CC(C)(C)CC2=O)N1 (stereo not drawn) | 7 | -299 | -438 | -180 | i | / | /
Cn1c(N=Nc2ccccc2)nc2ccccc21 | 0 | 8 | 12* | 8 | 22* | / | / | ADAM10 confirm=2;ADAM17 counter=0;PLCgamma1 ctr=-2;PLCb3 confirm=-2
CCO[C@H]1OC(C(=O)Nc2ccccc2)=C[C@@H](c2ccc(C(F)(F)F)cc2)[C@@H]1CCCO | 0 | 10* | 7 | 15* | 27* | 30* | 18* | ADAM10 confirm=4;ADAM17 counter=1;PLCgamma1 ctr=-3;PLCb3 confirm=4
SMILES | KLK7 zymogen act | PLC-gamma1 inh | PLCb3 inh | ADAM17 inh | ADAM10 inh | ADAM10 counter | ADAM17 confirm | others
C=CC[C@H](CC(=O)N(CCO)Cc1ccccc1)C(=O)N[C@@H](COC(=O)[C@@H](CC=C)CC(=O)OC(C)(C)C)Cc1c[nH]c2ccccc12 | 1 | 6 | 12* | 21* | 37* | 29* | 15* | ADAM10 confirm=3;ADAM17 counter=1;PLCgamma1 ctr=-10;PLCb3 confirm=-3
COc1ccc(CNC(=O)C2(c3ccc(Cl)cc3)CC2)cc1 | 0 | 14* | 10 | 3 | 21* | / | / | ADAM10 confirm=0;ADAM17 counter=0;PLCgamma1 ctr=-6;PLCb3 confirm=1
CCN(CC)C(=O)CC[C@H]1CC[C@]2(CCCN(C(=O)c3ccc4ccccc4n3)C2)O1 | 0 | -1 | 3 | -3 | -4 | / | /
C=CCC[C@@H](Cc1ccc(F)cc1)C(=O)OC[C@@H](Cc1c[nH]c2ccccc12)NC(=O)[C@@H](CC=C)CC(=O)NCCO | 1 | 4 | 6 | 17* | 28* | 29* | 15* | ADAM10 confirm=3;ADAM17 counter=0
CNc1ccccc1/C(O)=C(\C#N)C(=O)NCc1cccc2ccccc12 | 0 | -5 | -6 | -6 | -17 | / | /
O=C(O)/C=C/c1ccc2c(-c3ccccc3)onc2c1 | 0 | 4 | 0 | -1 | -3 | / | /
Cc1ccc(/C=N/N2CCN(Cc3ccc(C)cc3)CC2)cc1 | 1 | -1 | -3 | -2 | 1 | / | /
CC(C)(C)OC(=O)N1CCC(c2ccc[nH]2)(c2c[nH]c3ccccc23)CC1 | 1 | -1 | 0 | 0 | 2 | / | /
O=C(O)c1cccc(NC(=S)NC(NC(=O)c2ccco2)C(Cl)(Cl)Cl)c1 (stereo not drawn) | 0 | 5 | -7 | -2 | -13 | / | /
Cc1ccc(-c2ccc(/C=N/NC(=S)Nc3ccccc3)o2)cc1[N+](=O)[O-] | -1 | 9.7* | -1 | 14* | 14 | 24* | 17* | PLCgamma1 ctr=-13;PLCb3 confirm=-14
C=CCNC(=S)NNC(=O)c1ccc(C)c(Cl)c1 | -1 | 13* | 2 | 12* | 12 | -2 | 1 | PLCgamma1 ctr=-5;PLCb3 confirm=0

Screens deposited in PubChem by The Scripps Research Institute Molecular Screening Center.
